Screening data deposited in PubChem BioAssay by several laboratories.
This is a sample that favours compounds with a hit; in the whole collection about 2.3% have one here.
Mcl1-Noxa inh = Mcl-1/Noxa binding inhibitors, primary screen, biochemical, TR-FRET, 1536-well; actives 1.5% (n = 220,000); AID 1022, 2008; TR-FRET Mcl-1/Noxa peptide binding, 2 h; inhibition, % at 21.7 µM; Induced myeloid leukemia cell differentiation protein Mcl-1 (Homo sapiens), Q07820;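 active = compounds that cut the protein-peptide binding signal by more than 50% relative to plate controls in a single-dose test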;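 also: His-tagged Mcl-1 with rhodamine Noxa BH3 peptide and terbium anti-His antibody; 0% = Mcl-1 plus Noxa peptide wells and 100% = peptide-only wells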
Target sequence (Q07820 whole entry, looked up): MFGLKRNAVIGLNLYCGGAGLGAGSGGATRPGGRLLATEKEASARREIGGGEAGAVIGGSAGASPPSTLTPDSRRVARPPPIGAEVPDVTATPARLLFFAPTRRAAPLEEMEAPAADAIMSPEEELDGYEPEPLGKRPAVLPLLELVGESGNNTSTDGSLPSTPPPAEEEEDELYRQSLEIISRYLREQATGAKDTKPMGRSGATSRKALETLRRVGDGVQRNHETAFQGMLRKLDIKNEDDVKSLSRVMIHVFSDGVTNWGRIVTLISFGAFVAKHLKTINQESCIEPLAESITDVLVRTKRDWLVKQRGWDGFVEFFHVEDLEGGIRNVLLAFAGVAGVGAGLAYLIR
Mcl1-Bid inh = Mcl-1/Bid binding inhibitors, primary screen, biochemical, TR-FRET, 1536-well | TR-FRET Mcl-1/Bid-Dy647 peptide binding | inhibition, % at 21.7 µM | actives 0.97% (n = 220,000);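 active = compounds that cut the binding signal by more than half at the single screening dose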;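 also: His-tagged Mcl-1 with europium anti-His antibody binding Bid BH3 peptide; 0% = Mcl-1 plus peptide wells and 100% = peptide-only wells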
GLD-1 RNA inh = GLD-1/TGE RNA complex disruptors, primary screen, biochemical, fluorescence polarization. Female germline-specific tumor suppressor gld-1 (Caenorhabditis elegans), Q17339. AID 2280, 2010. actives 0.44% (n = 320,000). purified GLD-1 + fluorescein TGE RNA. inhibition, % at 5.96 µM;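 active = percent inhibition above a per-plate cutoff, the plate mean of test compounds plus 3 SD, cut at about 30% in these data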;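 also: 0% = DMSO wells with GLD-1 and probe and 100% = wells lacking GLD-1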
MCL1 BIM primary = inhibitors of MCL1 binding to BIM-BH3, primary screen, biochemical, fluorescence polarization; actives 0.68% (n = 320,000); GST-MCL1 / FITC-Bim-BH3 fluorescence polarization; inhibition, % at 10.9 µM; Induced myeloid leukemia cell differentiation protein Mcl-1 (Homo sapiens), Q07820;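 active = inhibition above the mean inhibition of all tested compounds plus 3 SD, set per campaign, cut at about 40% in these data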;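 also: 0% = DMSO wells and 100% = unlabeled Bim-BH3 peptide control; higher means more loss of mP so more displacement of Bim peptide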
BCLXL inh = inhibitors of human Bcl-xL, primary screen, biochemical, fluorescence polarization, HTS; Bcl-2-like protein 1 (Homo sapiens), Q07817; GST-Bcl-xL / FITC-Bim BH3 peptide fluorescence polarization; inhibition, % at 10.9 µM; actives 0.7% (n = 320,000); AID 2129, 2009;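 active = inhibition above the mean of all tested compounds plus 3 SD, cutoff set per campaign, cut at about 30% in these data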;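 also: 0% = DMSO wells and 100% = unlabeled Bim-BH3 peptide competitor; inhibitors lower millipolarization by displacing the labeled peptide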
Target sequence (Q07817 whole entry, looked up): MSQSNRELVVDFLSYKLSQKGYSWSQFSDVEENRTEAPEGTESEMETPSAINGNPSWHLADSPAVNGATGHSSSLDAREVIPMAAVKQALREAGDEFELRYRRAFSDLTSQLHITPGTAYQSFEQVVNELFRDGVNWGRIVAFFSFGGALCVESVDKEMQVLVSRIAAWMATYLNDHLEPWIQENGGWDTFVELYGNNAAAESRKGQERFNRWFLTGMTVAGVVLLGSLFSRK
Bim-Mcl-1 = inhibitors of Bim peptide binding to Mcl-1, primary screen, biochemical, bead-based flow cytometry, multiplex. Bim peptide-Mcl-1 binding. inhibition, % at 10 µM. actives 0.1% (n = 190,000). AID 1009, 2008; in the data active = inhibition above about 40%;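 also: 0% = no compound tracer wells and 100% = peptide blocker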
BCLXL inh confirm = Bcl-xL inhibitors blocking Bim BH3 binding, confirmation, counter-screen for MCL1 inhibitor project, biochemical, fluorescence polarization; shares compounds with MCL1 BIM primary; GST-Bcl-xL / FITC-Bim BH3 peptide FP binding; inhibition, % at 10.9 µM; actives 54% (n = 1,700); AID 2166, 2009;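 active = inhibition above a cutoff equal to the mean inhibition of all tested compounds plus 3 SD, cut at about 30% in these data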;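 also: 0% = DMSO wells and 100% = unlabeled Bim BH3 control peptide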
MCL1 BIM confirm = inhibitors of MCL1 binding to BIM-BH3, confirmation, biochemical, fluorescence polarization, triplicate; GST-MCL1 / FITC-Bim-BH3 fluorescence polarization; inhibition, % at 10.9 µM; actives 61% (n = 1,700); shares compounds with MCL1 BIM primary;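 active = inhibition above the average of all tested compounds plus 3 SD, cut at about 40% in these data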;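 also: 0% = DMSO wells and 100% = unlabeled Bim-BH3 control peptide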
The depositor's hits bear a star; . = no result given; + = active, no number.

SMILES	Mcl1-Noxa inh	Mcl1-Bid inh	GLD-1 RNA inh	MCL1 BIM primary	BCLXL inh	Bim-Mcl-1	BCLXL inh confirm	MCL1 BIM confirm
Cc1ccccc1CN(C)Cc1cc(=O)oc2c(C)c(C)ccc12	.	.	-8	64*	3	.	12	7
O=C(CN1CCN(S(=O)(=O)c2cc(C(F)(F)F)ccc2Cl)CC1)N1CCc2ccccc2C1	.	.	4	-5	-1	.	.	.
Cc1occc1C(=O)N/N=C/C=C/c1ccc(N(C)C)cc1	.	.	-18	-16	-7	.	.	.
CN1CCc2cc3c(c4c2[C@H]1[C@H](O)c1ccccc1-4)OCO3	35	-5	48*	124*	111*	3	61*	80*
O=c1[nH]c(S)c(/C=C2\C=Nc3ccccc32)s1	62*	-4	45*	76*	77*	.	86*	108*
O=C(CSc1nnc(NC(=O)c2c(F)cccc2F)s1)NC1CCCCC1	.	.	0	1	4	.	.	.
Cc1ccccc1NS(=O)(=O)c1cc(C(=O)N2CCCC2)ccc1Cl	.	.	-2	-4	1	.	.	.
Cc1ccc(CN2CCN(C(=O)c3ccco3)CC2)cc1	-4	-11	3	8	6	0	.	.
Nc1cccc2c(=O)c3ccccc3[nH]c12	.	.	7	41*	29	.	37*	25
NNC(=O)c1cc(O)c(O)c(O)c1	73*	-83	4	54*	25	8	34*	46*
COCCCNc1ncnc2c1sc1nc(-c3ccco3)c3c(c12)CC(C)(C)OC3	32	-6	-2	1	4	.	.	.
Cc1ccccc1C(=O)Nc1cccc(-c2ccc3nncn3n2)c1	4	-5	-4	-3	1	3	.	.
COCC(C)N1C(=O)Cc2c1nc(N)c1c(N)nc(N3CCN(c4ccccc4F)CC3)c(C#N)c21 (configuration not stated)	26	-24	1	23	23	-1	.	.
Cc1ccc(-c2csc3ncn(CC#N)c(=O)c23)cc1	4	-34	4	26	12	2	.	.
CCCCNC(=S)Nc1ccc(OC)nc1	4	-41	49*	58*	56*	-2	43*	52*
O=C1c2ccccc2-c2onc3ccc(NCc4ccco4)c1c23	9	57*	165*	199*	165*	35	162*	188*
Cn1cc(CN2CCC(C(=O)Nc3cccc(-c4cccc(F)c4)c3)CC2)cn1	.	.	-3	82*	4	.	8	13
O=C(O)CSc1cc(NS(=O)(=O)c2ccc(Br)cc2)c2ccccc2c1O	.	.	10	42*	21	.	35*	79*
O=C(O)c1cc(-c2ccco2)nn1-c1cccc(Cl)c1	69*	1	-11	82*	31*	-4	18	38
COCCOC(=O)c1c(C)n(C)c2ccc(OC(=O)c3ccccc3F)cc12	.	.	3	-2	1	.	.	.
NC(CO)C(=O)NNCc1ccc(O)c(O)c1O (configuration not stated)	101*	6	22	72*	36*	0	37*	61*
O=C1OC(C(=O)O)Cc2ccccc21 (configuration not stated)	23	-1	5	64*	2	1	2	5
CC(C)Cn1c(=O)c(C(=O)Nc2ccccc2S(N)(=O)=O)c(O)c2ccccc21	0	-16	3	1	-3	2	.	.
COCCCn1c(=NC(=O)c2ccccc2)c(C#N)cc2c(=O)n3cccc(C)c3nc21	18	-5	127*	+	181*	.	76*	105*
O=C(CN1C(=O)NC2(CCCC2)C1=O)Nc1cc(S(=O)(=O)N2CCCCC2)ccc1Cl	.	.	2	.	.	.	.	.
SMILES	Mcl1-Noxa inh	Mcl1-Bid inh	GLD-1 RNA inh	MCL1 BIM primary	BCLXL inh	Bim-Mcl-1	BCLXL inh confirm	MCL1 BIM confirm
Cc1ccc(NC(=S)NNc2ccc([N+](=O)[O-])cc2S(=O)(=O)Nc2ccccc2C(=O)O)cc1C	87*	45	-1	40*	19	-4	22	39
CCn1c(SCC(=O)Nc2nc(-c3ccc(C)cc3)cs2)nnc1-c1ccccc1	-7	6	-3	5	8	-1	.	.
O=C(Cc1cccs1)NCCS(=O)(=O)N1CCN(c2cccc(Cl)c2)CC1	.	.	-4	-1	-2	.	.	.
O=C(Nc1ccc2nsnc2c1)N1CCCCC1	14	-6	0	0	5	-4	.	.
COc1ccc(OCC(O)CNC(=O)c2ccc(OC)cc2)cc1 (configuration not stated)	5	-9	-5	44*	4	0	5	7
Cc1ccc(-c2csc(NC(=O)c3ccc(C)o3)n2)cc1	11	0	6	-4	-2	-7	.	.
Cc1cccc(NC(=O)COC(=O)c2cccc3c2C(=O)c2ccccc2C3=O)c1C	5	-8	1	8	16	1	.	.
N#C/C(=C\c1ccc(O)c(O)c1)C(=O)NCCc1ccccc1	.	.	3	42*	4	.	31*	45*
CCN(CC)S(=O)(=O)c1ccc(N2CCCC2)c(NS(=O)(=O)c2ccccc2)c1	-4	-44	14	9	13	0	.	.
Cc1ccc(C)c(C(=O)CCC(=O)OCn2nnc3ccccc3c2=O)c1	.	.	-3	85*	2	.	12	9
CC(=O)c1ccc(OCc2cc(C(=O)NCCn3nc(C)cc3C)no2)cc1	.	.	8	7	7	.	.	.
O=C(CN1CCN(S(=O)(=O)c2cccs2)CC1)NCC1CCCCC1	.	.	2	-7	-1	.	.	.
CC(=O)c1ccc2noc(-c3ccc(F)cc3)c2c1	-1	-37	110*	98*	98*	0	82*	103*
N#C/C(=C\c1ccc(-c2ccc(F)cc2)o1)C(=O)Nc1nc(-c2cccs2)cs1	57*	22	9	41*	27	1	45*	73*
Cc1[nH]c(=S)c(C#N)c(-c2ccccc2)c1C(=O)Nc1ccccc1	-14	-58	-11	-11	-3	.	.	.
Cc1ccccc1N=Cc1cccc(O)c1O	16	-5	0	65*	36*	-1	37*	56*
Cc1ccc(S(=O)(=O)N(C(=O)c2ccco2)c2cc3sc(=O)oc3c3ccccc23)cc1	11	1	0	44*	14	7	15	10
